Bioassay records deposited in PubChem by several laboratories.
Only some compounds are listed: those with a hit (about 1.6% of all), similar ones and a draw of the others.
NALP1 inh – inhibitors of NALP1 inflammasome in yeast | S. cerevisiae NALP1/ASC/caspase-1 growth, X-gal OD620, 72 h | inhibition, % at 10 µM | 0.61% of 280,000 active | AID 2071; in the data active means inhibition mostly above about 24%, no sharp cut-off; inactive means mostly below about 32%
OPRM1-OPRD1 ag – agonists of human mu-delta opioid receptor heterodimerization; P35372+P41143; 0.3% of 340,000 active; cells, OPRM1-OPRD1 heterodimerization, luminescence; activation, % at 9.3 µM; AID 504326; in the data active means activation above about 18%;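 further: 0% = vehicle-treated cells and 100% = reference agonist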
HTR5A inv ag – inverse agonist of human HTR5A in OPRM1-OPRD1 counter-screen; HTR5A cell line, luminescence, inverse agonism; AID 504634; 0.083% of 340,000 active; P47898; inhibition, % at 9.3 µM; in the data active means inhibition mostly above about 23%, no sharp cut-off; inactive means mostly below about 18%;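 further: 0% = cells with DMSO and 100% = no-cell wells with DMSO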
MOR-DOR inv ag – mu-delta opioid heterodimer inverse agonism; P35372+P41143; cell-based MOR-DOR heterodimer luminescence; inhibition, % at 9.3 µM; 0.21% of 340,000 active; AID 504357; in the data active means inhibition above about 22%, passing the limit was not always enough;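 further: 0% = cells with DMSO and 100% = wells without cells with DMSO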
PolyA inhibitor – inhibitors of polyadenylation in S. cerevisiae. S. cerevisiae SKY197-pL101 polyadenylation reporter, beta-gal luminescence; efflux-impaired pdr1/pdr3 knockout yeast; score 100 = 6 SD above DMSO. activity score, % at 12 µM. 0.02% of 300,000 active;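 active means lowest replicate activity score at least 50, where 100 means six control SD above control mean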;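 further: yeast exposed to compound for 9 h at 30 °C; higher score means more reporter readthrough which indicates perturbed polyadenylation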
HTR5A ag – HTR5A agonism, opioid heterodimer counter-screen | activation, % at 9.3 µM | 0.61% of 340,000 active | HTR5A agonist assay, luminescence, cell-based | AID 504692; in the data active means activation mostly above about 9.5%, no sharp cut-off; inactive means mostly below about 7.6%;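 further: 0% = cells with vehicle only and 100% = reference agonist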
* marks the source's active call; other numbers are inactive results; u = inconclusive; x = no result shown.

SMILES	NALP1 inh	OPRM1-OPRD1 ag	HTR5A inv ag	MOR-DOR inv ag	PolyA inhibitor	HTR5A ag
CCN(Cc1ccccc1)C(=O)c1cc2c(=O)oc3ccc(C)cc3c2s1	42*	1	-7	-4	-20	3
COC(=O)c1cc(CSc2nnc(NC3CCCCC3)s2)oc1C	-14	6	-34	-32	8	11*
Cc1nc2ccc(C(=O)N3c4ccccc4CC3C)cc2s1 (stereo unspecified)	-10	-3	-6	16	-3	2
Cc1cccc(C)c1OCC(=O)NC1CC1	-17	-2	-6	9	1	3
Nc1nc(N)c2c(ccc3nccc32)[nH]1	20	-1	-42	3	13	12*
CC(C(=O)Nc1ccc(Cl)cc1Cl)N1C(=O)NC2(CCCC2)C1=O (stereo unspecified)	5	1	5	-12	6	2
Cc1ccc(NC(=S)Nc2ccc(Br)cc2)cc1	28	6	-35	-34	-19	13*
Cc1cc(C)c(C)c(S(=O)(=O)Nc2cccc(S(=O)(=O)Nc3ccccc3C(=O)O)c2)c1C	x	-2	-3	10	x	1
N#Cc1c(C(F)(F)F)cc(Cc2ccccc2)nc1SCC(=O)NCC(=O)O	x	-2	-8	10	14	3
Cc1c(OCC(=O)NCc2ccncc2)ccc2c3c(c(=O)oc12)CCC3	28	-4	-46	20	1	12*
Cc1ccccc1OCc1nc(-c2ccc(NC(=O)c3ccco3)cc2)no1	-74	2	-16	-7	x	10
CCN(c1ccc(NC(=O)COC(=O)c2cccs2)cc1)C(C)C	-6	-1	9	8	7	0
C=CCOC(=O)C1=C(C)Nc2[nH]c(=O)[nH]c(=O)c2C1c1ccccc1 (stereo unspecified)	29*	0	-3	1	x	1
COc1ccc(C(=O)O/N=C(\N)Cc2ccc(Cl)c(Cl)c2)cc1OC	29	22*	-143	-127	-4	42*
O=[N+]([O-])c1ccc(N=Nc2c(Cl)cc(O)cc2Cl)cc1	99*	13	-5	-60	-87	1
COCCCNCCOCCOc1c(OC)cccc1OC	24*	-1	16	8	-14	-6
CC(=O)N(C1=C(Cl)C(=O)c2ccccc2C1=O)C1CCCCC1	66*	10	11	-53	-6	-1
C#CCOC(=O)c1ccc(-n2cncn2)nc1	42*	-1	-8	6	-1	-2
Cn1cccc1/C=C(/C#N)C(N)=S	23	-7	2	37*	16	-4
CSc1ccccc1NC(=O)N1CCCC(C(=O)c2ccc3c(c2)OCO3)C1 (stereo unspecified)	3	-2	1	9	0	1
CC(=O)/C=C(\C)Nc1ccccc1O	43*	4	3	-17	-14	-1
O=C(O)c1cc(-c2ccc(/C=C3\NC(=O)N(c4ccc(Cl)cc4)C3=O)o2)ccc1Cl	15	-3	-1	13	2	-4
O=C(CCS(=O)(=O)c1ccc(Cl)cc1)N1CCN(c2ccccc2F)CC1	28*	-1	7	8	12	1
Cc1ccc(/C=C(\C#N)C(=O)NCCN2CCOCC2)cc1	21*	-2	-8	10	-3	3
CCSC(=S)Nc1c(C)n(C)n(-c2ccccc2)c1=O	5	-5	-8	25	0	0
CCc1nnc(NC(=O)CSc2ccc(-c3nc4ccccc4[nH]3)cn2)s1	-13	0	11	-1	7	-4
Cc1ccc(-n2cc(CNCCCn3cccn3)c(-c3cccc(C)c3)n2)cc1	x	18	19	-92	u	8
CSc1ccccc1NC(=O)COC(=O)CCc1ccccc1	5	-2	11	13	-8	-4
Cc1cc(Cl)n2nc(C)c(-c3ccc(Cl)cc3)c2n1	-19	2	-13	-7	x	5
CCCCOC(=O)Cn1c(=O)n(CC(=O)OCCCC)c2ccccc21	2	3	-5	-11	-8	2
